# Shiga inhibitor: blocks Shiga toxin action in Vero cells; Vero cells, Shiga toxin protein synthesis inhibition reporter; inhibition, % at 38.7 µM; actives 9.2% (n = 290,000); AID 2315; in the data active means inhibition mostly above about 28%, no sharp cut-off; inactive means mostly below about 43%
# Pf growth 48h: inhibits P. falciparum growth in the first generation, 48 h | Potency, µM (series often up to 28.7 µM), hits mostly inhibitors | P. falciparum luciferase growth in erythrocytes, 48 h | actives 5.9% (n = 310,000)
#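 Luciferase-expressing parasites in RBCs, 2% Hct / 0.1% parasitemia final; RPMI 1640 + 0.5% Albumax; 37 C, 5% CO2, one generation; luminescence read-out, lower signal = inhibition.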
# Pf growth 96h: inhibits malaria parasite growth, 96 h; Potency, µM (doses to about 28.7 µM), usual class: inhibitors; actives 6.9% (n = 320,000); P. falciparum luciferase reporter growth, 96 h; AID 504834
#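 Parasite growth measured via integrated firefly luciferase reporter in P. falciparum. Infected erythrocytes at 2% hematocrit, 0.05% parasitemia final were treated 96 hours at 37 C under 5% CO2, and luminescence was read.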
# Cycloheximide cs: affects cycloheximide protein synthesis inhibition readout, counter-screen; actives 12% (n = 300,000); cell reporter, cycloheximide protein synthesis inhibition counterscreen; max response, %; in the data active means max response mostly above about 13%, no sharp cut-off; inactive means mostly below about 14%; further: read at 38.3 µM for the half of the compounds with a filed dose
# NS1 function inh: influenza NS1 inhibition. Potency, µM (titrated, usually from 46.1 µM). actives 0.4% (n = 270,000); calls by dose curve; further: actives are rising curves; nearly all actives have a fitted effect of over 50% in size
#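 OD600 was taken as the measure of yeast growth restored by compound in an NS1-expressing S. cerevisiae strain. Cells had been washed out of glucose medium and diluted 1:100 into galactose -URA medium, pH 6.0.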
# Hits are given with their value; n = inactive; u = inconclusive; x = not tested or not shown; [ ] = another dose, or the depositor's remark. In the library only some 21% were active in any assay of this set; here they are far more common. Unless noted, the call rests on the fitted dose curve; in most records, active means well fitted inhibition curve with a large enough effect; inconclusive means small, poorly fitted or top-dose-only effect, or another doubt; inactive means no such curve, though single readings can be large or run the other way.
SMILES,Shiga inhibitor,Pf growth 48h,Pf growth 96h,Cycloheximide cs,NS1 function inh
COc1ccc(NC(=O)c2ccc(S(=O)(=O)N3CCCCCC3)cc2)c(OC)c1,n,n,13.1µM,n,n
COC(=O)C1CCN(S(=O)(=O)Cc2ccccc2)CC1,n,n,n,n,n
COC(=O)C(Cc1ccc(OC(=O)c2ccc(Cl)cc2)cc1)N1Cc2ccccc2C1=O (stereo not given),126,n,n,44,n
CCOc1ccc2nc(SCC(=O)N3c4ccccc4Sc4ccccc43)c(C#N)cc2c1,n,10µM,u,n,n
Cc1sc2ccc3sccc3c2[n+]1C,n,n,14.7µM,n,n
O=[N+]([O-])c1cc2c(cc1[N+](=O)[O-])OCCOCCOCCOCCO2,n,n,n,n,x
COC(=O)Nc1nc2c(s1)CCCC2,36,n,x,28,n
OCCCNc1nc(-c2ccc(Cl)cc2)nnc1-c1ccccc1,n,u,3.7µM,19.6,n
COc1ccc(OC)c(S(=O)(=O)N2CCCC(C(=O)NCc3ccco3)C2)c1 (stereo not given),n,n,n,n,n
COc1ccc(/C=N/NC(=O)CC(=O)NC2CCCCC2)cc1,n,n,n,n,x
COC(=O)C(Cc1ccc(O)cc1)NC(=O)C(CC(=O)OC(C)(C)C)NC(=O)OC(C)(C)C (stereo not given),n,n,n,n,x
O=C(COC(=O)C1C2CC3OC(=O)C1C3C2)Nc1cccc(C(F)(F)F)c1 (stereo not given),n,n,n,n,n
Oc1sc(C=Nc2ccc(F)cc2)c2ccccc12,13,4.7µM,3.3µM,57,n
CCCCCC(=O)NC(=S)NC1C2CC3CC(C2)CC1C3 (stereo not given),n,4.7µM,3.7µM,n,n
Cc1c(C(=O)NCCCN2CCCC2=O)oc2c(Cl)cccc12,x,n,n,x,x
CC(=O)c1ccc(NC(=O)C2(c3ccccc3)CC2(Cl)Cl)cc1 (stereo not given),88,u,u,40,n
CC(C)(O)c1cc(=O)sc2nc3ccccc3n12,69.5,n,u,32.0,n
COc1ccc(NC(=O)C2CCCN(S(=O)(=O)c3ccc4[nH]c(=O)ccc4c3)C2)cc1OC (stereo not given),n,n,12µM,n,n
Cc1nc(N2CCOCC2)nc(Oc2ccccc2)c1[N+](=O)[O-],n,n,n,n,n
COc1ccc(NC(=O)c2cc(C)on2)cc1,89,n,u,56,x
COc1ccccc1C(=O)NC(=S)Nc1ccc(Cc2ccncc2)cc1,42,u,n,20,n
CC1(O)N(CCC(=O)Nc2cccc(F)c2)C(=O)OC12CCCCC2 (stereo not given),n,u,u,n,x
O=C(COc1cccc([N+](=O)[O-])c1)NN1C(=O)c2ccccc2C1=O,n,n,n,n,n
Cc1ccc(C2C=NN(c3ccccc3)C2=O)cc1 (stereo not given),29,6.6µM,u,18,n
CC1=NN(c2ccccc2)C(=O)C1N=Nc1ccc(C)cc1 (stereo not given),n,n,10µM,n,x
SMILES,Shiga inhibitor,Pf growth 48h,Pf growth 96h,Cycloheximide cs,NS1 function inh
O=C(Nc1cc(C(F)(F)F)ccc1-n1cnc2ccccc21)c1ccccc1,n,n,n,n,n
COc1ccccc1NC(=O)Nc1c(C)nn(C)c1C,n,n,n,n,x
CCc1nnc(NC(=O)c2cccc(C(=O)Nc3nnc(CC)s3)n2)s1,n,n,9.28µM,n,n
O=[N+]([O-])c1cc(S(=O)(=O)N2CCCC2)ccc1SCCO,n,n,n,n,x
CS(=O)(=O)c1nc(S(=O)(=O)c2ccc(Cl)cc2)c(NCCCn2ccnc2)s1,n,n,5.86µM,n,n
CC(C(=O)N1CCOCC1)N1C(=O)C2C3CC(C(Br)C3Br)C2C1=O (stereo not given),n,n,n,n,n
Cc1ccc2[nH]c(=O)c(CN(CCO)Cc3nnnn3CCc3ccccc3)cc2c1,n,n,8.3µM,n,n
Cc1ccc(NNC(=O)c2ccc(Cl)cc2)nn1,n,n,n,n,n
CSc1ncccc1-c1nc2ccccc2[nH]1,n,x,n,27.9,n
COc1ccc2nc(-c3cccc(N)c3)[nH]c2c1,n,n,n,18,n
C=CCNCCCCOc1ccc(Br)cc1C,n,n,9.3µM,n,n
CCSc1nnc2ccc(-c3ccc(OC)c(OC)c3)nn12,n,n,n,25,n
O=C(CNS(=O)(=O)/C=C/c1ccccc1)OC1CCOC1=O (stereo not given),n,n,n,n,x
CNC(=O)c1ccc(-c2sc3nc(N4CCOCC4)c4c(c3c2N)CC(C)(C)OC4)o1,n,u,u,n,n
O=C(N1CCN(Cc2ccccc2)CC1)C(Cl)(Cl)Cl,n,10µM,n,n,n
Cc1csc2nc(CNC(=O)C3CCCCC3)cn12,n,n,n,13,n
Cc1ccc(-c2ccc(=O)n(CC(=O)NCC3COCCO3)n2)cc1 (stereo not given),n,n,n,n,n
CN(C(=O)CCS(=O)(=O)c1cc2c(cc1Cl)NC(=O)CO2)C1CCCCC1,n,n,n,n,n
Cc1csc(NC(=O)c2ccc(Br)s2)n1,137,n,n,43,n
CN(C)c1ccc(C2=NOC(CN3C(=O)c4ccccc4S3(=O)=O)C2)cc1 (stereo not given),71,n,n,55,n
O=C(Cc1c[nH]c2ccccc12)N1CCc2ccccc21,86.9,n,10.4µM,30.3,n
O=C(Nc1ccc(CN2CCCCC2)cc1)Nc1ccccc1Cl,53,u,n,32,n
Cc1ccc2c(C)c(C(=O)N(C)C(C)c3ccon3)oc2c1C (stereo not given),83,n,n,59,n
COc1ccc(CNC(=O)/C(C#N)=C2\N=C(NC(=O)c3cccs3)c3ccccc32)cc1,n,n,u,n,n
CCc1nc2ccccc2c(C(=O)OCC(=O)N(CCOC)c2c(N)n(Cc3ccccc3)c(=O)[nH]c2=O)c1C,x,13µM,u,x,x

# High-throughput results deposited in PubChem by National Center for Advancing Translational Sciences (NCATS).
